# Measurements taken from PubChem BioAssay (Tox21).
# Values without a mark were called inactive. Results filed as inconclusive are left out. Where a call stands in place of a potency, no number is given. Activity calls are given as the source filed them. Unless noted, calls follow the shape of the dose curve; as a rule, active = well fitted curve in the direction sought with a large enough effect in the repeat runs; inconclusive = weak or mixed curves; inactive = no such curve, though single readings can be large; an effect the other way counts as inactive or inconclusive.
# Experiments:
# [1] = qHTS assay to identify small molecule antagonists of the sonic hedgehog signaling (Shh) pathway (AID 1259369; calls by dose curve; also: nearly all actives have a fitted effect of over 45% in size)
# How it was run: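 Antagonist mode: compound added to 3T3 Gli1-Luc cells followed by conditioned-medium stimulation, 24 h at 37 C, 5% CO2. Inhibition taken as loss of Gli1-driven luciferase luminescence.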
# [2] = qHTS assay to identify small molecule agonists of the estrogen receptor beta (ER-beta) signaling pathway - cell viability counter screen (AID 1259380); also: nearly all actives have a fitted effect of over 30% in size; also: potency is read from the fitted curve at half-maximal effect
# How it was run: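 Cell viability counter screen: CellTiter-Glo luminescence (30 min, room temperature) measured in the same wells as the beta-lactamase readout, after 16 hr compound exposure at 37C of ER-beta-bla HEK293T cells in 2% charcoal-stripped FBS medium.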
# [3] = biological target: Androgen receptor (Homo sapiens) (UniProt P10275); experiment: qHTS assay to identify small molecule agonists of the androgen receptor (AR) signaling pathway in the presence of an antagonist (AID 1259381; calls by dose curve; also: nearly all actives have a fitted effect of over 15% in size)
# Androgen receptor (Homo sapiens), sequence (P10275 whole entry, looked up): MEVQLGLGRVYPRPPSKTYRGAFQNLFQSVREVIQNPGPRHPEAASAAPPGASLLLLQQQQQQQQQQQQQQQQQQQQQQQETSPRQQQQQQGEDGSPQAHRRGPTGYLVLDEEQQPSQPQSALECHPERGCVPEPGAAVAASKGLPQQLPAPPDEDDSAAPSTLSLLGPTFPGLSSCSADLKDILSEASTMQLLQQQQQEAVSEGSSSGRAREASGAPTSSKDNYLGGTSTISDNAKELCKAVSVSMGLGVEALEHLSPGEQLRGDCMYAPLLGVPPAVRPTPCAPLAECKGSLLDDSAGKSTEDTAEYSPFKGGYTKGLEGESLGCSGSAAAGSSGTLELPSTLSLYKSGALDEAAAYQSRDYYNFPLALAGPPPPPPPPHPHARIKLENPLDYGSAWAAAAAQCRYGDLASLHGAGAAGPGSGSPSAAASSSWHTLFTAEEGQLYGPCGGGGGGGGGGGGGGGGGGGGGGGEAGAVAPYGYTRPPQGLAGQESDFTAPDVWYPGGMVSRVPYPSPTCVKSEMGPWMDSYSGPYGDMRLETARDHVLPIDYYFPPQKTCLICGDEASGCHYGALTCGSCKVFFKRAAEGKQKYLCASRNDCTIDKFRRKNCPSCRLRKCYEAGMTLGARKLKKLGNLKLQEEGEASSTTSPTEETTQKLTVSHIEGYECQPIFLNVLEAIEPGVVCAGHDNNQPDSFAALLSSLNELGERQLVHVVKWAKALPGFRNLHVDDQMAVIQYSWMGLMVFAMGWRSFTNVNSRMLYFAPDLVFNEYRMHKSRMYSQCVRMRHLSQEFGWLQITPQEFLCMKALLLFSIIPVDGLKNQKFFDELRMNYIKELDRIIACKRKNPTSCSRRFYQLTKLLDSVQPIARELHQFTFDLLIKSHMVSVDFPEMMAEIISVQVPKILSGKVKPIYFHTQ
# How it was run: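 Agonist-mode confirmation run against 3.0 uM final nilutamide: compounds titrated at 15 concentrations onto MDA-kb2 MMTV-luciferase reporter cells. Luminescence measured with ONE-Glo following 16 hr incubation, 37C, 0% CO2.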
# [4] = biological target: Estrogen receptor (Homo sapiens) (UniProt P03372); experiment: qHTS assay to identify small molecule agonists of the estrogen receptor alpha (ER-alpha) signaling pathway in the presence of an antagonist (AID 1259383; calls by dose curve; also: top concentration of the series differs between compounds; nearly all actives have a fitted effect of over 15% in size)
# Estrogen receptor (Homo sapiens), sequence (P03372 whole entry, looked up): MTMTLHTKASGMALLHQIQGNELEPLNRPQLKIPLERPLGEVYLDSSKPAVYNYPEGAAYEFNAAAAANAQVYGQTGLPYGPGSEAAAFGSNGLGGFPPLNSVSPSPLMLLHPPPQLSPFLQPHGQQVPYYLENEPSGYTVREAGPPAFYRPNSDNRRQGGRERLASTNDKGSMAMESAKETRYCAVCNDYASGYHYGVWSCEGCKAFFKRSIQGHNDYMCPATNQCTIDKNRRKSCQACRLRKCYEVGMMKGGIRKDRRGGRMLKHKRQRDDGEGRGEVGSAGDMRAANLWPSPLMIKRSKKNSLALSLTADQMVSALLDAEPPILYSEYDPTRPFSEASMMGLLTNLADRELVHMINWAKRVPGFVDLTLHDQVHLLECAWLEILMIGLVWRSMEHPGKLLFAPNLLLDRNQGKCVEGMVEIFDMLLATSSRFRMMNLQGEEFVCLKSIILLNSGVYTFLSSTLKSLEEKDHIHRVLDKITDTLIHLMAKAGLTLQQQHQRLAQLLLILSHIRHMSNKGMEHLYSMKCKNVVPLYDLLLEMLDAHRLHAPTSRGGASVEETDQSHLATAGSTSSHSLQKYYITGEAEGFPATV
# How it was run: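 Agonist-mode confirmation run in the presence of 10.0nM (final) ICI-182,780 antagonist. The reporter was ERE-driven luciferase in VM7Luc4E2 cells, grown in charcoal-stripped serum. Cells were exposed to 15-concentration compound series for 22hr, then ONE-Glo luminescence was read.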
# [5] = qHTS assay to identify small molecule agonists or antagonists of the thyroid stimulating hormone receptor (TSHR) signaling pathway - wild type cell line counter screen (AID 1259384; calls by dose curve)
# How it was run: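 Wild-type Hek293 cells, 800/well, 18 h at 37C, then compound with Ro20-1724 for 30 min RT. cAMP by HTRF (cAMP-d2/anti-cAMP cryptate), 1 h RT, fluorescence read. 15 concentrations, triplicates.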
# [6] = biological target: Thyrotropin receptor (Homo sapiens) (UniProt P16473); experiment: qHTS assay to identify small molecule antagonists of the thyroid stimulating hormone receptor (TSHR) signaling pathway (AID 1259385; calls by dose curve; also: nearly all actives have a fitted effect of over 20% in size)
# Thyrotropin receptor (Homo sapiens), sequence (P16473 whole entry, looked up): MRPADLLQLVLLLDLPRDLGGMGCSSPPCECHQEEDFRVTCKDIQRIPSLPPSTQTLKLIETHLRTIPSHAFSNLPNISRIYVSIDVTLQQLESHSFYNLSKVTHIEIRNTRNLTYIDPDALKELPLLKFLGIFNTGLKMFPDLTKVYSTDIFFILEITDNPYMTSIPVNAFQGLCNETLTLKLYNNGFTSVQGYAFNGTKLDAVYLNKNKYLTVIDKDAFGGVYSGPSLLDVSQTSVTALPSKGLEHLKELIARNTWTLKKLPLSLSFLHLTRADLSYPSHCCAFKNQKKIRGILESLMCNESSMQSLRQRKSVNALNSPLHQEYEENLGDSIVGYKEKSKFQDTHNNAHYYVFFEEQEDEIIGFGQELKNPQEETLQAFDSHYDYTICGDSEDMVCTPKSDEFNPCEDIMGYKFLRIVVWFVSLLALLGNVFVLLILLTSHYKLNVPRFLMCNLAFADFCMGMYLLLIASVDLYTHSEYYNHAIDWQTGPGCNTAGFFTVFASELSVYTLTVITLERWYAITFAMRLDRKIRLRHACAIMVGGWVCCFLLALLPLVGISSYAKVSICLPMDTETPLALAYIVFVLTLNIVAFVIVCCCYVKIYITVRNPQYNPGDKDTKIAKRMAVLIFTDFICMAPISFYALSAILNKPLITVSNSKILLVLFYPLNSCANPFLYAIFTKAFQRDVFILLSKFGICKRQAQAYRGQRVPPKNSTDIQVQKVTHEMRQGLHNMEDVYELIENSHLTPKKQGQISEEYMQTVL
# How it was run: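 TSHR-HEK293 cells (800/well) plated 18 h, then compounds with Ro20-1724 and TSH at 1.5 ng/mL final, 30 min at room temperature. cAMP quantified by HTRF (cAMP-d2/anti-cAMP-cryptate, 1 h); 15 concentrations in triplicate.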
# [7] = qHTS assay to identify small molecule agonists of the estrogen receptor alpha (ER-alpha) signaling pathway in the presence of an antagonist - cell viability counter screen (AID 1259386); also: nearly all actives have a fitted effect of over 30% in size; also: potency is read from the fitted curve at half-maximal effect
# How it was run: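 Compounds tested at 15 concentrations for 22 h at 37C alongside 10.0nM (final) ICI-182,780 antagonist, in VM7Luc4E2 cells grown in phenol red-free, charcoal-stripped medium. Viability read by CellTiter-Fluor fluorescence after 1 h reagent incubation.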
# [8] = qHTS assay to identify small molecule antagonists of the TGF-beta/Smad signaling pathway - cell viability counter screen (AID 1346824); also: nearly all actives have a fitted effect of over 50% in size
# How it was run: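 SBE-bla HEK 293T cells, incubated overnight, then compound plus 0.25 ng/mL TGF-beta1 (stock added) for 5 hr at 37 C. Viability was read in the same wells by CellTiter-Glo luminescence after 30 min at room temperature.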
# [9] = qHTS assay to identify small molecule agonists of the TGF-beta/Smad signaling pathway - cell viability counter screen (AID 1346829); also: top concentration of the series differs between compounds; nearly all actives have a fitted effect of over 45% in size
# How it was run: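 Same-well cytotoxicity: CellTiter-Glo added after the 2 hr room-temperature beta-lactamase substrate step, luminescence measured 30 min later; cells had 5 hr of compound at 37 C.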
# [10] = biological target: Thyrotropin-releasing hormone receptor (Homo sapiens) (UniProt P34981); experiment: qHTS assay to identify small molecule antagonists of the thyrotropin-releasing hormone receptor (TRHR) signaling pathway (AID 1346877; active = well fitted inhibition curve with a large enough effect in the repeat runs, not every such curve was filed as active; also: series mostly up to about 51 µM)
# Thyrotropin-releasing hormone receptor (Homo sapiens), sequence (P34981 whole entry, looked up): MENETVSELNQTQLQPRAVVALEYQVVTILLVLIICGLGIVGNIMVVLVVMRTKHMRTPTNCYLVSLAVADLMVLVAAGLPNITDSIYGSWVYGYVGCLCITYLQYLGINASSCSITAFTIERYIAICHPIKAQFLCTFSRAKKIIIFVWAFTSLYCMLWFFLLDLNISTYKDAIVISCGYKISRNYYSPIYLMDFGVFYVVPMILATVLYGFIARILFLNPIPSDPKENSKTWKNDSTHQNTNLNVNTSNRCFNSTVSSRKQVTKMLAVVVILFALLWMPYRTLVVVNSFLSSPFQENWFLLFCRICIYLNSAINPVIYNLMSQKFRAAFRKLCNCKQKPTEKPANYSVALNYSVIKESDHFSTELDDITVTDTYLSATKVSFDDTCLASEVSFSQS
# How it was run: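 Antagonist mode: after a 5 min room-temperature compound exposure, cells were stimulated with 1 nM (final) TRH. Dye-loaded TRHR-HEK293 cells were used, and calcium-dependent fluorescence was followed for 3 min, with 15-point titrations run in triplicate.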
# [11] = biological target: Thyrotropin-releasing hormone receptor (Homo sapiens) (UniProt P34981); experiment: qHTS assay to identify small molecule agonists of the thyrotropin-releasing hormone receptor (TRHR) signaling pathway (AID 1346891; calls by dose curve; also: potency is read from the fitted curve at half-maximal effect;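 as to activation: HEK293 cells expressing TRHR with calcium dye readout; series mostly up to about 58 µM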)
# How it was run: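 Overnight-plated (18 h, 37 °C, 5% CO2) TRHR-Hek293 cells; 2 h calcium dye at 37 °C; compound in DMSO; 3-min kinetic fluorescence read.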
# [12] = biological target: Estrogen receptor beta (Homo sapiens) (UniProt Q92731); experiment: qHTS assay to identify small molecule agonists of the estrogen receptor beta (ER-beta) signaling pathway (AID 1259377; active = well fitted activation curve with a large enough effect in the signal ratio in the repeat runs, not every such curve was filed as active; the % refers to the signal ratio)
# Estrogen receptor beta (Homo sapiens), sequence (Q92731 whole entry, looked up): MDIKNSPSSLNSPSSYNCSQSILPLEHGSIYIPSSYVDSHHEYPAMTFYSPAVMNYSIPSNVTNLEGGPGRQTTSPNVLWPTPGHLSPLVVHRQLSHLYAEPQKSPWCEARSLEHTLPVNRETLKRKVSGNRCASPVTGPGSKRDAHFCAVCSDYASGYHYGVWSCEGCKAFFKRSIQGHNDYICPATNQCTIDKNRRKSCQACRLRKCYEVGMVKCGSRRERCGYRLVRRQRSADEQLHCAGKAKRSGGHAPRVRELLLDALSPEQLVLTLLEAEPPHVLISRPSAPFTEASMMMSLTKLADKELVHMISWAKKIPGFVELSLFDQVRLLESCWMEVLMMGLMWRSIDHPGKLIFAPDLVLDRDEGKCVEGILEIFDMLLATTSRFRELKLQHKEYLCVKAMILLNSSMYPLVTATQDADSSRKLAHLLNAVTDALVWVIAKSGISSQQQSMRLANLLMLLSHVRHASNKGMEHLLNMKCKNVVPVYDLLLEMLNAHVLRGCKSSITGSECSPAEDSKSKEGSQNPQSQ
# How it was run: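 Screening used GripTite ER-beta-UAS-bla cells held in 2% charcoal-stripped FBS medium. After overnight (16 hr) compound incubation at 37C, beta-lactamase activity was detected with a FRET substrate by fluorescence.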
# [13] = biological target: Estrogen receptor beta (Homo sapiens) (UniProt Q92731); experiment: qHTS assay to identify small molecule antagonists of the estrogen receptor beta (ER-beta) signaling pathway (AID 1259378; active = well fitted inhibition curve with a large enough effect in the signal ratio in the repeat runs, not every such curve was filed as active; the % refers to the signal ratio)
# How it was run: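 ER-beta-UAS-bla HEK293T cells in 2% charcoal-stripped FBS medium treated with compound plus 1nM final 17-beta-estradiol for 16 hr at 37C. Beta-lactamase reporter read by FRET substrate fluorescence after 2 hours at room temperature.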
# [14] = qHTS assay to identify small molecule agonists of the androgen receptor (AR) signaling pathway in the presence of an antagonist - cell viability counter screen (AID 1259379); also: nearly all actives have a fitted effect of over 25% in size; also: potency is read from the fitted curve at half-maximal effect
# How it was run: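 Cytotoxicity counter-screen run in the same wells as the nilutamide-challenged (3.0 µM final) AR agonist assay in MDA-kb2 cells. Compounds tested at 15 concentrations for 16 h, 37 °C without CO2; CellTiter-Fluor fluorescence read.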
# [15] = qHTS assay to identify small molecule antagonists of the estrogen receptor beta (ER-beta) signaling pathway - cell viability counter screen (AID 1259382); also: nearly all actives have a fitted effect of over 55% in size; also: potency is read from the fitted curve at half-maximal effect
# How it was run: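 Cytotoxicity was measured in the same wells by CellTiter-Glo luminescence after 30 min at room temperature. Cells were ER-beta-bla HEK293T in charcoal-stripped serum, given compound together with 1 nM E2 and incubated 16 h at 37C.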
# [16] = biological target: Progesterone receptor (Homo sapiens) (UniProt P06401); experiment: qHTS assay to identify small molecule agonists of the progesterone receptor (PR) signaling pathway (AID 1346784; calls by dose curve; also: nearly all actives have a fitted effect of over 30% in size)
# Progesterone receptor (Homo sapiens), sequence (P06401 whole entry, looked up): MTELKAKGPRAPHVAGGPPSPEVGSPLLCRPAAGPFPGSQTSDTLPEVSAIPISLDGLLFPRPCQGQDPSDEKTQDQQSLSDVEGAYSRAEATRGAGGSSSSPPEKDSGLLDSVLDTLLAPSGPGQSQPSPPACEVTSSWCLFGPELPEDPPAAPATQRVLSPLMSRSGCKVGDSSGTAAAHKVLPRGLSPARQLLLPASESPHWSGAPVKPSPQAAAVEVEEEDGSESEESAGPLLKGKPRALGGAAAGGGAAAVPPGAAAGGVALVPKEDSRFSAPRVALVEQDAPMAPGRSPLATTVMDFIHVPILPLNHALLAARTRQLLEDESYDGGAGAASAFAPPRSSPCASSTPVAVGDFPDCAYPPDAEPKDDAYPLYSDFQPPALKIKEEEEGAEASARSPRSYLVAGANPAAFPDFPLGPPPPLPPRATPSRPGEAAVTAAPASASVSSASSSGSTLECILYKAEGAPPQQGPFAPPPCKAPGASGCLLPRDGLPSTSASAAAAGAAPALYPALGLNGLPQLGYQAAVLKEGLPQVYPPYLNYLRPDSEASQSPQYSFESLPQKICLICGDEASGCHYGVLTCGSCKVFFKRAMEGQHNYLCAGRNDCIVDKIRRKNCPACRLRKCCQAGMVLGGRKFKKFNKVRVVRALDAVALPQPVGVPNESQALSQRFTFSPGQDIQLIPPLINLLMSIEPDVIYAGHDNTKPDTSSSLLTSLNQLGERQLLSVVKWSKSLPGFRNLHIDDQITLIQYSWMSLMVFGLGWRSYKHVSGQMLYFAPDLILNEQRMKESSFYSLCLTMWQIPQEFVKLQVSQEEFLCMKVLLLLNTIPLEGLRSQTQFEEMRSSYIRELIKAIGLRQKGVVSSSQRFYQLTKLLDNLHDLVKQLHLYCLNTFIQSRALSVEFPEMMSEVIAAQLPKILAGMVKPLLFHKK
# How it was run: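 Seed PR-UAS-bla HEK 293T cells (2% charcoal-stripped FBS), incubate 6 hr at 37C; add compounds in DMSO, 16 hr at 37C; add LiveBLAzer B/G substrate, 2 hr RT; read fluorescence intensity.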
# [17] = biological target: Progesterone receptor (Homo sapiens) (UniProt P06401); experiment: qHTS assay to identify small molecule antagonists of the progesterone receptor (PR) signaling pathway (AID 1346795; active = well fitted inhibition curve with a large enough effect in the signal ratio in the repeat runs, not every such curve was filed as active; the % refers to the signal ratio; also: potency is read from the fitted curve at half-maximal effect)
# How it was run: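 Screening used a GripTite HEK293T line with PR-responsive UAS-beta-lactamase. Cells were challenged with compound in the presence of 1 nM R5020 final for 16 hr at 37C; B/G FRET substrate, 2 hr room temperature, fluorescence.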
# [18] = qHTS assay to identify small molecule antagonists of the progesterone receptor (PR) signaling pathway - cell viability counter screen (AID 1346798); also: nearly all actives have a fitted effect of over 50% in size; also: potency is read from the fitted curve at half-maximal effect
# How it was run: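 Measures cytotoxicity in parallel with the PR antagonist reporter read: HEK293T PR-UAS-bla cells get compound and R5020 for 16 hr, and remaining viable cells are quantified by CellTiter-Glo luminescence.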
# [19] = qHTS assay to identify small molecule agonists of the progesterone receptor (PR) signaling pathway - cell viability counter screen (AID 1346799; calls by dose curve; also: nearly all actives have a fitted effect of over 45% in size; also: potency is read from the fitted curve at half-maximal effect)
# How it was run: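 Using the same plates as the PR reporter screen, HEK293T PR-UAS-bla cells received compounds for 16 hr at 37C and were then lysed with CellTiter-Glo; luminescence was read 30 min later at room temperature.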
# [20] = qHTS assay to identify small molecule agonists of the TGF-beta/Smad signaling pathway (AID 1346859; active = well fitted activation curve with a large enough effect in the signal ratio in the repeat runs, not every such curve was filed as active; the % refers to the signal ratio; also: series mostly up to about 77 µM)
# How it was run: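 Beta-lactamase reporter activity downstream of Smad binding elements was measured in stably transfected HEK 293T cells; compounds were incubated for 5 hr, substrate for 2 hr at room temperature.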
Structure (SMILES),Potency [1],Potency [2],Potency [3],Potency [4],Potency [5],Potency [6],Potency [7],Potency [8],outcome [9],outcome [10],Potency [11],Potency [12],Potency [13],Potency [14],Potency [15],Potency [16],Potency [17],Potency [18],Potency [19],Potency [20]
O=C(O)C1(C(=O)Nc2ccc(Cl)cc2Cl)CC1,inactive,15.4 µM (active),inactive,inactive,inactive,inactive,inactive,inactive,inactive,inactive,inactive,–,–,–,–,–,–,–,–,–
CCCCC,–,inactive,–,–,inactive,inactive,inactive,inactive,inactive,–,27.1 µM (active),inactive,inactive,inactive,inactive,inactive,inactive,inactive,inactive,inactive
O=C1OC(CN2CCOCC2)CN1/N=C/c1ccc([N+](=O)[O-])o1 (centres undefined),–,inactive,inactive,inactive,inactive,inactive,–,inactive,inactive,–,–,inactive,inactive,–,inactive,inactive,–,inactive,inactive,inactive
CC[N+]1(CC)CCC(=C(c2ccccc2)c2ccccc2)C1C (centres undefined),–,inactive,–,–,inactive,inactive,inactive,inactive,inactive,–,–,–,–,–,inactive,inactive,inactive,inactive,inactive,inactive
CCOC(=O)NCCOc1ccc(Oc2ccccc2)cc1,–,–,–,inactive,inactive,inactive,inactive,–,inactive,inactive,inactive,–,–,61.1 µM (active),inactive,inactive,17.2 µM (active),–,–,inactive
Nc1ccc(N)c2c1C(=O)c1ccccc1C2=O,–,7.7 µM (active),inactive,–,–,–,9.69 µM (active),inactive,inactive,inactive,inactive,–,inactive,21.7 µM (active),–,inactive,inactive,27.3 µM (active),inactive,inactive
Nc1ccc(S(=O)(=O)Nc2ccccc2)cc1,–,inactive,–,–,inactive,inactive,–,inactive,inactive,inactive,inactive,–,–,inactive,inactive,inactive,–,inactive,inactive,inactive
COc1ccc(C(=O)Nc2nc3ccccc3c(NCc3ccccc3)c2C#N)cc1,–,27.3 µM (active),–,inactive,–,–,–,–,inactive,–,–,–,inactive,inactive,inactive,inactive,inactive,inactive,inactive,–
C=C(C)C(=O)OCCO,–,inactive,–,inactive,inactive,inactive,–,inactive,inactive,inactive,inactive,–,–,inactive,inactive,inactive,–,inactive,inactive,inactive
O=C(O)c1nc(Cl)c(Cl)c(Cl)c1Cl,–,–,–,–,inactive,inactive,–,inactive,inactive,inactive,inactive,–,–,inactive,inactive,–,–,inactive,inactive,–
CCC(CC)Nc1ccc(C)c(C)c1,–,inactive,–,inactive,–,–,–,inactive,inactive,inactive,inactive,–,inactive,inactive,inactive,inactive,inactive,inactive,inactive,inactive
COC(=O)C1=C(C)NC(COC(N)=O)=C(C(=O)OC(C)C)C1c1cccc(Cl)c1Cl (centres undefined),–,–,inactive,inactive,inactive,inactive,inactive,–,inactive,–,–,–,inactive,inactive,inactive,inactive,–,–,–,–
CCN(CC)CCNc1ccc(CNC=O)c2sc3ccc(OC)cc3c(=O)c12,–,8.63 µM (active),–,inactive,–,–,13.7 µM (active),–,inactive,inactive,inactive,–,–,–,8.63 µM (active),inactive,43.3 µM (active),24.3 µM (active),27.3 µM (active),–
CC1=CC[C@H](C(C)C)C=C1,–,–,–,inactive,–,–,inactive,inactive,inactive,–,–,–,–,inactive,inactive,inactive,–,inactive,inactive,inactive
O=C(O)c1ccc(-n2nc(-c3ccccc3O)nc2-c2ccccc2O)cc1,–,inactive,–,inactive,–,–,inactive,inactive,inactive,inactive,inactive,–,–,inactive,inactive,inactive,–,inactive,inactive,inactive
CCCCC(CC)CN1C(=O)C2C3C=CC(C3)C2C1=O (centres undefined),–,–,–,inactive,inactive,inactive,–,inactive,inactive,inactive,inactive,inactive,–,inactive,inactive,inactive,34.4 µM (active),inactive,inactive,inactive
CCOC(=O)C1=C[C@]2(CC)CCCN3CCc4c(n1c1ccccc41)[C@@H]32,–,26.6 µM (active),–,inactive,inactive,inactive,–,inactive,–,inactive,inactive,–,–,inactive,inactive,inactive,23.7 µM (active),inactive,inactive,–
CCCCCC[C@@H](O)C/C=C\CCCCCCCC(=O)OC,–,inactive,inactive,inactive,inactive,inactive,inactive,inactive,inactive,inactive,inactive,–,–,inactive,inactive,inactive,inactive,inactive,inactive,inactive
